Potency, max response and outcome data for 20 compounds are collected here from PubChem BioAssay (NCATS).

Values joined by “and” are separate entries in the source; they are usually repeats but may differ in a detail not shown here. Equal values may be shown once. Records with an inconclusive call do not appear. Values without a mark were called inactive. Active and inactive are the calls of the source. Calls follow the shape of the dose curve; as a rule, active = well fitted inhibition curve with a large enough effect; inconclusive = small, poorly fitted or top-dose-only effect; inactive = flat fitted curve, though single readings scatter.

For assay [1], the system named is CRL-7250. Put plainly: Cytotoxic Profiling of Annotated Libraries Using Quantitative High-Throughput Screening (AID 1296008). Also: potency is read from the fitted curve at half-maximal effect. As to max response: % is scaled to controls: 0 for no effect and ±100 for the full control effect. Particulars: Five cell lines viability, CellTiter-Glo ATP luminescence, 48-72 h; max response: stronger effect = lower value. In a few lines: (§1)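 Compounds were pin-transferred onto cells and incubated 48 or 72 hr at 37 degree Celsius, 95% humidity. CellTiter-Glo was added, plates sat 10 min at room temperature, then ATP-coupled luminescence was imaged as the viability read-out.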
(In general: In ATP-based viability assays light output follows the ATP content of the culture.)

The subject of a further assay is HEK293. The description is as above. Particulars: Five cell lines viability, CellTiter-Glo ATP luminescence, 48-72 h; max response: stronger effect = lower value. In a few lines:
as §1

The test system of another assay is HaCat. Described as above. Particulars: Five cell lines viability, CellTiter-Glo ATP luminescence, 48-72 h; max response: stronger effect = lower value. The method in brief:
as §1

The subject of another assay is KB-3-1. Described as above. Particulars: Five cell lines viability, CellTiter-Glo ATP luminescence, 48-72 h; max response: stronger effect = lower value. The method in brief: as §1
Another assay relates to NIH3T3. The assay is described as above. Particulars: Five cell lines viability, CellTiter-Glo ATP luminescence, 48-72 h; max response: stronger effect = lower value. In a few lines:
as §1

The test system of a further assay is ICS. Put plainly: qHTS profiling for inhibitors of Plasmodium falciparum proliferation (AID 504749).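 Also: 0% = DMSO vehicle and full inhibition = artemisinin control.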 Particulars: P. falciparum in erythrocytes, SYBR Green DNA, 72 h; series mostly up to 28.7 µM. The method in brief:
(§2)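 Fluorescence of SYBR Green-bound parasite DNA, read at 485/535 nm, served as the growth measure. Infected erythrocytes were cultured with compound 72 h; artemisinin (0.29 uM) and DMSO wells defined the normalization range.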
(In general: qHTS replaces the single test concentration by a dilution series.)

Another assay deals with JCK. The description is as above. Particulars: P. falciparum in erythrocytes, SYBR Green DNA, 72 h; series mostly up to 28.7 µM. The method in brief: as §2
The next assay relates to N140. The assay is described as above. Particulars: P. falciparum in erythrocytes, SYBR Green DNA, 72 h; series mostly up to 28.7 µM. The method in brief: as §2
The test system of another assay is P93_24. Described as above. Particulars: P. falciparum in erythrocytes, SYBR Green DNA, 72 h; series mostly up to 28.7 µM. In a few lines: as §2
In another assay the test system is P94_40. Described as above. Particulars: P. falciparum in erythrocytes, SYBR Green DNA, 72 h; series mostly up to 28.7 µM. The method in brief:
as §2

A further assay concerns PAD. The assay is described as above. Particulars: P. falciparum in erythrocytes, SYBR Green DNA, 72 h; series mostly up to 28.7 µM. The method in brief:
as §2

In a further assay the test system is PC15. Described as above. Particulars: P. falciparum in erythrocytes, SYBR Green DNA, 72 h; series mostly up to 28.7 µM. The method in brief: as §2
In a further assay the test system is PC26. The description is as above. Particulars: P. falciparum in erythrocytes, SYBR Green DNA, 72 h; series mostly up to 28.7 µM. The method in brief:
as §2

A further assay relates to PC49. The description is as above. Particulars: P. falciparum in erythrocytes, SYBR Green DNA, 72 h; series mostly up to 28.7 µM. The method in brief:
as §2

In another assay the test system is SC27B. The description is as above. Particulars: P. falciparum in erythrocytes, SYBR Green DNA, 72 h; series mostly up to 28.7 µM. In a few lines: as §2
In a further assay the test system is TAB109. Described as above. Particulars: P. falciparum in erythrocytes, SYBR Green DNA, 72 h; series mostly up to 28.7 µM. The method in brief: as §2
The next assay deals with TAB113. Described as above. Particulars: P. falciparum in erythrocytes, SYBR Green DNA, 72 h; series mostly up to 28.7 µM. In a few lines: as §2
The test system of the next assay is TAB165. Described as above. Particulars: P. falciparum in erythrocytes, SYBR Green DNA, 72 h; series mostly up to 28.7 µM. The method in brief:
as §2

A further assay relates to W2. The assay is described as above. Particulars: P. falciparum in erythrocytes, SYBR Green DNA, 72 h; series mostly up to 28.7 µM. The method in brief: as §2
The subject of assay [2] is CRL-7250. Put plainly: qHTS assay to identify novel small-molecules to repurpose for Merkel cell carcinoma treatment (AID 1296009). Particulars: MCC and control cell lines, CellTiter-Glo viability, 72 h; at 44.8 µM (top of the series) unless noted. In a few lines: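 Luminescence from CellTiter-Glo, read 10 min after addition at room temperature, reported viability following a 72 hr, 37 degree celsius treatment with NPC or MIPE compounds in titration; values normalized to plate controls.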
Also: nearly all actives have a fitted effect of over 60% in size.

Take `C[C@@H]1O[C@@H](O[C@@H]2C=C3CC[C@@H]4[C@H](CC[C@]5(C)[C@@H](c6ccc(=O)oc6)CC[C@]45O)[C@@]3(C)CC2)[C@H](O)[C@H](O)[C@H]1O`: the Potency with CRL-7250 [1] was 13.3 nM (active); with HEK293 it was 33.5 nM (active); in the assay on HaCat, 42.2 nM (active).

`CCC(=O)OC1(c2ccccc2)CCN(C)CC1`: the max response is -2.3% in the assay on CRL-7250 [1]; -12.2% in the assay with HEK293; -5.78% in the assay with HaCat; 2.4% with KB-3-1; -0.056% in the assay with NIH3T3.

With `CN1C(=O)CN=C(c2ccccc2)c2cc([N+](=O)[O-])ccc21`, the Potency result in the assay with ICS, with JCK, with N140, in the assay on P93_24, in the assay with P94_40 and in the assay on PAD was “inactive” throughout. The Potency entry in the assay with PC15, in the assay with PC26, in the assay on PC49, with SC27B, in the assay on TAB109 and with TAB113 was “inactive” in each case. Moreover, the Potency result with TAB165 and with W2 was “inactive” throughout. The result in the assay on CRL-7250 [1], in the assay on HaCat, with NIH3T3 and in the assay on CRL-7250 [2] was inactive. Moreover, the max response with HEK293 is -10%; in the assay with KB-3-1, 9.64%.

`CCCCC1C(=O)NC(=O)N(C2CCCCC2)C1=O` (stereo not drawn): the max response was -13.7% in the assay on CRL-7250 [1], 0.515% in the assay with HEK293, 2.39% with KB-3-1 and -9.24% in the assay with NIH3T3. Further, the compound was classed as inactive in the assay with HaCat.

Take `CCOC(=O)c1ncn2c1CN(C)C(=O)c1c(I)cccc1-2`: the max response in the assay with CRL-7250 [1] is -19.8%; in the assay on HEK293 it was -11.8%; with HaCat it was -1.53%; in the assay on KB-3-1, 1.54%; with NIH3T3, -15.1%.

In the case of `C[C@H]1CNCCc2ccc(Cl)cc21`, the result with CRL-7250 [1], with HEK293, in the assay on NIH3T3 and with CRL-7250 [2] was inactive. For the same compound, the max response was 2.82% in the assay on HaCat and -14.3% in the assay with KB-3-1.

Turning to `CC(C)C(Br)C(=O)NC(N)=O` (stereo not drawn), the Potency result in the assay on ICS, in the assay with JCK, in the assay on N140, with P93_24, with P94_40 and in the assay on PAD was “inactive” in each case. The Potency result in the assay with PC15, with PC26, with PC49, in the assay on SC27B, in the assay with TAB109 and in the assay with TAB113 was “inactive” throughout. Besides, the Potency entry in the assay with TAB165 and in the assay on W2 was “inactive” throughout. Moreover, the compound was classed as inactive with CRL-7250 [1] and with CRL-7250 [2]. Also, the max response with HEK293 was 2.09%; in the assay with HaCat, -11.8%; with KB-3-1, -15.8%; in the assay with NIH3T3 it was -7.2%.

For the compound `CCOC(=O)NC(O)C(Cl)(Cl)Cl` (stereo not drawn), the Potency entry with ICS, in the assay with JCK, with N140, with P93_24, with P94_40 and with PAD was “inactive” throughout. In addition, the Potency entry in the assay with PC15, in the assay with PC26, in the assay on PC49, in the assay with SC27B, in the assay with TAB109 and with TAB113 was “inactive” each time. The Potency result with TAB165 and with W2 was “inactive” each time. In addition, the max response with CRL-7250 [1] is 0.547%; with HEK293, -1.01%; in the assay on KB-3-1, 11.7%; with NIH3T3, 0.136%. For the same compound, in the assay with HaCat, the result was inactive.

As to `COc1cc(CC(C)N)cc2c1OCO2` (stereo not drawn), the max response in the assay with CRL-7250 [1] was -5.81%; in the assay on HEK293, -16.7%; in the assay on HaCat, 1.78%; in the assay on KB-3-1, -6.39%; in the assay on NIH3T3, -6.97%.

Consider `CN(C)CCc1c[nH]c2ccc(O)cc12`, for which the max response with CRL-7250 [1] is 4.21%; with HEK293, -2.05%; with KB-3-1, 2.29%. Also, the compound was classed as inactive with HaCat and with NIH3T3.

With `OC(O)C(Cl)(Cl)Cl`, the Potency result in the assay with ICS, with JCK, with N140, with P93_24, in the assay with P94_40 and with PAD was “inactive” in each case. Also, the Potency result with PC15, in the assay on PC26, with PC49, in the assay on SC27B, with TAB109 and in the assay with TAB113 was “inactive” throughout. Also, the Potency entry in the assay on TAB165 is “inactive”. Further, the values for the max response in the assay on CRL-7250 [1], in the assay on HEK293 and in the assay with KB-3-1 were -3.66%, -2.43% and 1.25%, respectively. The result with HaCat and with NIH3T3 was inactive.

Take `CNC(C)Cc1ccc2c(c1)OCO2` (stereo not drawn): the max response was 4.98% in the assay with CRL-7250 [1]; -3.37% in the assay on HEK293; -2.61% in the assay with HaCat; -21.8% with KB-3-1; 0.465% with NIH3T3.

For `C=CCN1CC[C@]23CCCC[C@H]2[C@H]1Cc1ccc(O)cc13`, the max response in the assay on CRL-7250 [1] was 1.58%; in the assay with HEK293, -6.38%; in the assay with KB-3-1, 20.9%; in the assay with NIH3T3, -4.67%. The compound was called inactive in the assay on HaCat.

With `CCOP(=S)(OCC)O/N=C(\C#N)c1ccccc1`, the max response was -6.28% in the assay on CRL-7250 [1] and -0.0569% in the assay on KB-3-1. Moreover, the call in the assay with HEK293, in the assay with HaCat and in the assay with NIH3T3 was inactive.

`CCCC[N+]1(C)[C@@H]2CC(OC(=O)[C@H](CO)c3ccccc3)C[C@H]1[C@@H]1O[C@@H]12` (stereo partly drawn): the max response with CRL-7250 [1] was -24.5%; in the assay on HaCat, -9.09%; in the assay with KB-3-1 it was 6.44% and 1.1%; in the assay with NIH3T3 it was 4.56% and 3.97%. Besides, the result with CRL-7250 [1], in the assay on HEK293, in the assay with HaCat and in the assay with CRL-7250 [2] was inactive.

`CNC(C)Cc1ccccc1OC` (stereo not drawn): the max response is -10.9% in the assay with CRL-7250 [1]; -10.8% with HEK293; -16.5% with HaCat; 2.15% in the assay with KB-3-1; -6.74% in the assay with NIH3T3.

As to `CCOC(=O)NC(C)(C)Cc1ccc(Cl)cc1`, the max response was -4.28% with CRL-7250 [1], 1.84% with HaCat, 2.37% in the assay on KB-3-1 and -3.93% in the assay on NIH3T3. Moreover, in the assay with HEK293, the compound was called inactive.

For the compound `CNC(=O)NC(O)C(Cl)(Cl)Cl` (stereo not drawn), the Potency entry in the assay with ICS, in the assay with JCK, in the assay with N140, in the assay with P93_24, with P94_40 and in the assay with PAD was “inactive” in each case. Besides, the Potency result in the assay with PC15, in the assay with PC26, in the assay with PC49, in the assay with SC27B, in the assay on TAB109 and in the assay with TAB113 was “inactive” in each case. The Potency entry in the assay with TAB165 and in the assay on W2 was “inactive” in each case. Moreover, the max response in the assay on CRL-7250 [1] was 2.85%; in the assay with HEK293, 2.62%; in the assay on KB-3-1, 2.2%; in the assay with NIH3T3 it was -0.697%. Besides, the outcome with HaCat was inactive.

With `CN(C)CCc1c[nH]c2ccccc12`, the max response with CRL-7250 [1] is 2.04%; in the assay on HEK293 it was -13.9%; with HaCat, 4.72%; in the assay on KB-3-1, -5.51%; in the assay with NIH3T3, 2.6%.

Regarding `CC(Cc1ccc2c(c1)OCO2)NO` (stereo not drawn), the max response is -0.759% in the assay with CRL-7250 [1]; -1.22% in the assay with HEK293; -1.01% in the assay on HaCat; -9.46% in the assay with KB-3-1; 3.02% in the assay with NIH3T3.
